{"source": "PubChem BioAssay AID1159580", "about": "(chemical genetic matrix, 2015)", "assay": "chemical genetic growth profiling, strain panel (AID 1159580);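 also: tested at 20 µM; growth read once vehicle control cultures reached saturation at 30 °C; 1 = growth at the plate median or of vehicle wells; lower values mean less growth of the strain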", "settings": "S. cerevisiae deletion strains, growth OD", "note": "In all, about 5,500 compounds went through this assay and about 2,000 (36%) were called active. Not shown: some 18% with an inconclusive outcome. The list shows a part of the results. Values without a mark were called inactive. Rule as the data show it: active = normalized growth mostly below about 0.91 (no sharp cut-off); inconclusive = no clear call, values can overlap the other calls; inactive = mostly above about 0.92.", "data": [{"smiles": "N#C/C(=C\\c1ccc(C(F)(F)F)cc1)c1ccc(O)cc1", "values": [{"measurement": "normalized growth", "setting": "locus YAR019C, strain CDC15, hits give low values", "value": 0.969}, {"measurement": "normalized growth", "setting": "locus YBL105C, strain PKC1, hits give low values", "value": 0.968}, {"measurement": "normalized growth", "setting": "locus YBR135W, strain CKS1, hits give low values", "value": 0.965}, {"measurement": "normalized growth", "setting": "locus YBR136W, strain MEC1, hits give low values", "value": 0.97}, {"measurement": "normalized growth", "setting": "locus YBR160W, strain CDC28, hits give low values", "value": 0.976}, {"measurement": "normalized growth", "setting": "locus YDL017W, strain CDC7, hits give low values", "value": 0.966}, {"measurement": "normalized growth", "setting": "locus YDL028C, strain MPS1, hits give low values", "value": 0.976}, {"measurement": "normalized growth", "setting": "locus YDL101C, strain DUN1, hits give low values", "value": 0.979}, {"measurement": "normalized growth", "setting": "locus YDL108W, strain KIN28, hits give low values", "value": 0.972}, {"measurement": "normalized growth", "setting": "locus YDL132W, strain cdc53, hits give low values", "value": 0.973}, {"measurement": "normalized growth", "setting": "locus YDL214C, strain PRR2, hits give low values", "value": "0.478 (active)"}, {"measurement": "normalized growth", "setting": "locus YDR052C, strain DBF4, hits give low values", "value": 0.988}, {"measurement": "normalized growth", "setting": "locus YDR054C, strain cdc34, hits give low values", "value": 0.96}, {"measurement": "normalized growth", "setting": "locus YDR226W, strain ADK1, hits give low values", "value": 0.969}, {"measurement": "normalized growth", "setting": "locus YDR477W, strain SNF1, hits give low values", "value": "0.497 (active)"}, {"measurement": "normalized growth", "setting": "locus YER123W, strain YCK3, hits give low values", "value": "0.508 (active)"}, {"measurement": "normalized growth", "setting": "locus YER133W, strain GLC7, hits give low values", "value": "0.492 (active)"}, {"measurement": "normalized growth", "setting": "locus YFL009W, strain cdc4, hits give low values", "value": 0.967}, {"measurement": "normalized growth", "setting": "locus YFL029C, strain CAK1, hits give low values", "value": 0.978}, {"measurement": "normalized growth", "setting": "locus YFR003C, strain YPI1, hits give low values", "value": 0.971}, {"measurement": "normalized growth", "setting": "locus YFR019W, strain FAB1, hits give low values", "value": "0.647 (active)"}, {"measurement": "normalized growth", "setting": "locus YFR028C, strain CDC14, hits give low values", "value": 0.964}, {"measurement": "normalized growth", "setting": "locus YGR040W, strain KSS1, hits give low values", "value": "0.53 (active)"}, {"measurement": "normalized growth", "setting": "locus YGR052W, strain FMP48, hits give low values", "value": "0.5 (active)"}, {"measurement": "normalized growth", "setting": "locus YGR092W, strain DBF2, hits give low values", "value": "0.365 (active)"}, {"measurement": "normalized growth", "setting": "locus YHR030C, strain SLT2, hits give low values", "value": "0.308 (active)"}, {"measurement": "normalized growth", "setting": "locus YHR079C, strain IRE1, hits give low values", "value": "0.334 (active)"}, {"measurement": "normalized growth", "setting": "locus YHR082C, strain KSP1, hits give low values", "value": "0.492 (active)"}, {"measurement": "normalized growth", "setting": "locus YHR205W, strain SCH9, hits give low values", "value": "0.359 (active)"}, {"measurement": "normalized growth", "setting": "locus YIL147C, strain SLN1, hits give low values", "value": 0.974}, {"measurement": "normalized growth", "setting": "locus YJL095W, strain BCK1, hits give low values", "value": "0.464 (active)"}, {"measurement": "normalized growth", "setting": "locus YJL128C, strain PBS2, hits give low values", "value": 0.913}, {"measurement": "normalized growth", "setting": "locus YJL157C, strain FAR1, hits give low values", "value": "0.47 (active)"}, {"measurement": "normalized growth", "setting": "locus YJR016C, strain ILV3, hits give low values", "value": 0.974}, {"measurement": "normalized growth", "setting": "locus YJR066W, strain TOR1 (second series), hits give low values", "value": "0.29 (active)"}, {"measurement": "normalized growth", "setting": "locus YJR066W, strain TOR1, hits give low values", "value": "0.435 (active)"}, {"measurement": "normalized growth", "setting": "locus YKL048C, strain ELM1, hits give low values", "value": "0.411 (active)"}, {"measurement": "normalized growth", "setting": "locus YKL067W, strain YNK1, hits give low values", "value": "0.525 (active)"}, {"measurement": "normalized growth", "setting": "locus YKL101W, strain HSL1, hits give low values", "value": "0.465 (active)"}, {"measurement": "normalized growth", "setting": "locus YKL193C, strain SDS22, hits give low values", "value": 0.972}, {"measurement": "normalized growth", "setting": "locus YKL203C, strain TOR2, hits give low values", "value": "0.428 (active)"}, {"measurement": "normalized growth", "setting": "locus YLR113W, strain HOG1, hits give low values", "value": "0.431 (active)"}, {"measurement": "normalized growth", "setting": "locus YLR133W, strain CKI1, hits give low values", "value": "0.498 (active)"}, {"measurement": "normalized growth", "setting": "locus YLR403W, strain SFP1, hits give low values", "value": "0.445 (active)"}, {"measurement": "normalized growth", "setting": "locus YML070W, strain DAK1, hits give low values", "value": "0.535 (active)"}, {"measurement": "normalized growth", "setting": "locus YMR001C, strain CDC5, hits give low values", "value": 0.96}, {"measurement": "normalized growth", "setting": "locus YMR205C, strain PFK2 (second series), hits give low values", "value": "0.54 (active)"}, {"measurement": "normalized growth", "setting": "locus YMR277W, strain FCP1, hits give low values", "value": 0.963}, {"measurement": "normalized growth", "setting": "locus YNL006W, strain LST8, hits give low values", "value": 0.959}, {"measurement": "normalized growth", "setting": "locus YNL020C, strain ARK1, hits give low values", "value": "0.45 (active)"}, {"measurement": "normalized growth", "setting": "locus YNL161W, strain CBK1, hits give low values", "value": 0.967}, {"measurement": "normalized growth", "setting": "locus YNL183C, strain NPR1, hits give low values", "value": "0.467 (active)"}, {"measurement": "normalized growth", "setting": "locus YNL207W, strain RIO2, hits give low values", "value": 0.961}, {"measurement": "normalized growth", "setting": "locus YNL222W, strain SSU72, hits give low values", "value": 0.964}, {"measurement": "normalized growth", "setting": "locus YNL307C, strain MCK1 (second series), hits give low values", "value": "0.395 (active)"}, {"measurement": "normalized growth", "setting": "locus YOL078W, strain AVO1, hits give low values", "value": 0.973}, {"measurement": "normalized growth", "setting": "locus YOL136C, strain PFK27, hits give low values", "value": "0.492 (active)"}, {"measurement": "normalized growth", "setting": "locus YOR061W, strain CKA2, hits give low values", "value": "0.43 (active)"}, {"measurement": "normalized growth", "setting": "locus YOR119C, strain RIO1, hits give low values", "value": "0.498 (active)"}, {"measurement": "normalized growth", "setting": "locus YOR231W, strain MKK1, hits give low values", "value": "0.469 (active)"}, {"measurement": "normalized growth", "setting": "locus YOR329C, strain SCD5, hits give low values", "value": 0.962}, {"measurement": "normalized growth", "setting": "locus YPL031C, strain PHO85, hits give low values", "value": "0.421 (active)"}, {"measurement": "normalized growth", "setting": "locus YPL153C, strain RAD53, hits give low values", "value": "0.444 (active)"}, {"measurement": "normalized growth", "setting": "locus YPL204W, strain HRR25, hits give low values", "value": "0.453 (active)"}, {"measurement": "normalized growth", "setting": "locus YPL209C, strain IPL1, hits give low values", "value": 0.965}, {"measurement": "normalized growth", "setting": "locus YPL256C, strain CLN2, hits give low values", "value": "0.427 (active)"}, {"measurement": "normalized growth", "setting": "locus YPR025C, strain CCL1, hits give low values", "value": 0.971}, {"measurement": "normalized growth", "setting": "locus YPR106W, strain ISR1, hits give low values", "value": 0.965}, {"measurement": "normalized growth", "setting": "locus YPR111W, strain DBF20, hits give low values", "value": 0.953}, {"measurement": "normalized growth", "setting": "strain NNK1, hits give low values", "value": 0.95}, {"measurement": "normalized growth", "setting": "strain TSCII, hits give low values", "value": 0.967}]}]}
